# Test results as given in PubChem BioAssay AID651822 (The Scripps Research Institute Molecular Screening Center, 2012).
# About 970 (42%) of roughly 2,300 compounds were called active. So high a share suggests a set chosen from earlier hits. The list is a sample of the results. Values without a mark were called inactive. Cut-off read from the data, not from the text of the source: active = inhibition above about 4.5%; inactive = the rest.
# Test system: Methionine sulfoxide reductase A (Bos taurus)
# Test: methionine sulfoxide reductase A inhibition – biochemical, absorbance, bovine, HTS, confirmation (AID 651822);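 note: coupled to thioredoxin reductase with NADPH and selenocystamine and DMSO as substrate; 0% = vehicle only and 100% = full effect of reference inhibitor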
# Conditions: purified bovine MsrA, absorbance read-out; at 15.5 µM; stronger effect = higher value
row,SMILES,inhibition
1,CCOc1ccc(-c2cc(C)[n+](CCN(CC)CC)c(-c3ccc(OCC)cc3)c2)cc1,3.69%
2,COc1ccc(C(=O)C2CCCN(Cc3ccc(C)s3)C2)cc1OC (stereo not drawn),-0.82%
3,CCCCC(=O)N/N=C/c1c(O)n(CC)c(=S)n(CC)c1=O,6.08% (active)
